From the supplement of paper PMC8728848 come the findings set out here.

Assay in all cases: glycan array binding signal (z-score within array); higher = stronger binding
Settings in all cases: glycan notation: IUPAC condensed, linker removed

Assay [1] addresses GlcNAc(b1-3)Gal(b1-4)GlcNAc(b1-2)[GlcNAc(b1-3)Gal(b1-4)GlcNAc(b1-6)]Man(a1-6)[GlcNAc(b1-3)Gal(b1-4)GlcNAc(b1-2)Man(a1-3)]Man(b1-4)GlcNAc(b1-4)GlcNAc. The method in brief:
(§1)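 The binding signal is a Z-score computed within each array and averaged over linkers. Arrays of the same protein sequence at different concentrations or buffers were also averaged together. Data originate from 3228 arrays in the Consortium for Functional Glycomics database, kept only where the protein sequence was available.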

Assay [2] addresses GlcNAc(b1-3)Gal(b1-4)GlcNAc(b1-3)Gal(b1-4)GlcNAc(b1-2)Man(a1-3)[GlcNAc(b1-3)Gal(b1-4)GlcNAc(b1-3)Gal(b1-4)GlcNAc(b1-2)Man(a1-6)]Man(b1-4)GlcNAc(b1-4)GlcNAc. The method in brief: as §1
Assay [3] concerns the target GlcNAc(b1-3)Gal(b1-4)GlcNAc(b1-3)Gal(b1-4)GlcNAc(b1-2)Man(a1-3)[GlcNAc(b1-3)Gal(b1-4)GlcNAc(b1-3)Gal(b1-4)GlcNAc(b1-2)Man(a1-6)]Man(b1-4)GlcNAc(b1-4)[Fuc(a1-6)]GlcNAc. In outline: as §1
Assay [4] addresses GlcNAc(b1-3)Gal(b1-4)GlcNAc(b1-3)Gal(b1-4)GlcNAc(b1-2)[GlcNAc(b1-3)Gal(b1-4)GlcNAc(b1-3)Gal(b1-4)GlcNAc(b1-6)]Man(a1-6)[GlcNAc(b1-3)Gal(b1-4)GlcNAc(b1-3)Gal(b1-4)GlcNAc(b1-2)Man(a1-3)]Man(b1-4)GlcNAc(b1-4)[Fuc(a1-6)]GlcNAc. In outline:
as §1

The target of assay [5] is GlcNAc(b1-3)Gal(b1-4)GlcNAc(b1-3)Gal(b1-4)GlcNAc(b1-3)Gal(b1-4)GlcNAc(b1-2)Man(a1-3)[GlcNAc(b1-3)Gal(b1-4)GlcNAc(b1-3)Gal(b1-4)GlcNAc(b1-3)Gal(b1-4)GlcNAc(b1-2)Man(a1-6)]Man(b1-4)GlcNAc(b1-4)GlcNAc. In outline: as §1
Assay [6] has as its target GlcNAc(b1-3)Gal(b1-4)GlcNAc(b1-3)Gal(b1-4)GlcNAc(b1-3)Gal(b1-4)GlcNAc(b1-2)Man(a1-3)[GlcNAc(b1-3)Gal(b1-4)GlcNAc(b1-3)Gal(b1-4)GlcNAc(b1-3)Gal(b1-4)GlcNAc(b1-2)Man(a1-6)]Man(b1-4)GlcNAc(b1-4)[Fuc(a1-6)]GlcNAc. In outline: as §1
In assay [7] the target is GlcNAc(b1-3)Gal(b1-4)GlcNAc(b1-3)Gal(b1-4)GlcNAc(b1-3)Gal(b1-4)GlcNAc(b1-2)[GlcNAc(b1-3)Gal(b1-4)GlcNAc(b1-3)Gal(b1-4)GlcNAc(b1-3)Gal(b1-4)GlcNAc(b1-6)]Man(a1-6)[GlcNAc(b1-3)Gal(b1-4)GlcNAc(b1-3)Gal(b1-4)GlcNAc(b1-3)Gal(b1-4)GlcNAc(b1-2)Man(a1-3)]Man(b1-4)GlcNAc(b1-4)[Fuc(a1-6)]GlcNAc. In outline:
as §1

Assay [8] concerns the target GlcNAc(b1-3)Gal(b1-4)GlcNAc(b1-3)Gal(b1-4)GlcNAc(b1-3)Gal(b1-4)GlcNAc(b1-3)Gal(b1-4)GlcNAc(b1-2)Man(a1-3)[GlcNAc(b1-3)Gal(b1-4)GlcNAc(b1-3)Gal(b1-4)GlcNAc(b1-3)Gal(b1-4)GlcNAc(b1-3)Gal(b1-4)GlcNAc(b1-2)Man(a1-6)]Man(b1-4)GlcNAc(b1-4)GlcNAc. In outline: as §1
The target in assay [9] is GlcNAc(b1-3)Gal(b1-4)GlcNAc(b1-3)Gal(b1-4)GlcNAc(b1-3)Gal(b1-4)GlcNAc(b1-3)Gal(b1-4)GlcNAc(b1-2)Man(a1-3)[GlcNAc(b1-3)Gal(b1-4)GlcNAc(b1-3)Gal(b1-4)GlcNAc(b1-3)Gal(b1-4)GlcNAc(b1-3)Gal(b1-4)GlcNAc(b1-2)Man(a1-6)]Man(b1-4)GlcNAc(b1-4)[Fuc(a1-6)]GlcNAc. In outline: as §1
Assay [10] has as its target GlcNAc(b1-3)Gal(b1-4)GlcNAc(b1-3)Gal(b1-4)GlcNAc(b1-3)Gal(b1-4)GlcNAc(b1-3)Gal(b1-4)GlcNAc(b1-2)[GlcNAc(b1-3)Gal(b1-4)GlcNAc(b1-3)Gal(b1-4)GlcNAc(b1-3)Gal(b1-4)GlcNAc(b1-3)Gal(b1-4)GlcNAc(b1-6)]Man(a1-6)[GlcNAc(b1-3)Gal(b1-4)GlcNAc(b1-3)Gal(b1-4)GlcNAc(b1-3)Gal(b1-4)GlcNAc(b1-3)Gal(b1-4)GlcNAc(b1-2)Man(a1-3)]Man(b1-4)GlcNAc(b1-4)[Fuc(a1-6)]GlcNAc. The method in brief: as §1

In assay [11] the target is Man(a1-3)[Man(a1-6)]Man(a1-6)[Man(a1-3)]Man(b1-4)GlcNAc(b1-4)GlcNAc. The method in brief:
as §1

In assay [12] the target is Man(a1-3)[Man(a1-6)]Man(b1-4)GlcNAc(b1-4)[Fuc(a1-6)]GlcNAc. The method in brief: as §1
Assay [13] concerns the target Neu5Ac(a2-3)Gal(b1-3)[Neu5Ac(a2-6)]GlcNAc(b1-3)[Fuc(a1-3)[Gal(b1-4)]GlcNAc(b1-6)]Gal(b1-4)Glc. In outline:
as §1

Assay [14] addresses Neu5Ac(a2-3)Gal(b1-4)GlcNAc(b1-6)GalNAc. In outline:
as §1

Assay [15] concerns the target Neu5Ac(a2-3)Gal(b1-4)[Fuc(a1-3)]GlcNAc(b1-6)[Gal(b1-3)]GalNAc. In outline:
as §1

Assay [16] addresses Neu5Ac(a2-3)[GalNAc(b1-4)]Gal(b1-4)GlcNAc(b1-3)GalNAc. The method in brief: as §1
Assay [17] has as its target Neu5Ac(a2-6)Gal(b1-4)GlcNAc(b1-2)Man(a1-3)[GlcNAc(b1-4)][Neu5Ac(a2-6)Gal(b1-4)GlcNAc(b1-2)Man(a1-6)]Man(b1-4)GlcNAc(b1-4)GlcNAc. The method in brief: as §1
Assay [18] has as its target Neu5Ac(a2-6)Gal(b1-4)GlcNAc(b1-3)[Neu5Ac(a2-6)Gal(b1-4)GlcNAc(b1-6)]GalNAc. In outline:
as §1

Assay [19] concerns the target Neu5Ac(a2-6)GlcNAc(b1-4)GlcNAc(b1-4)GlcNAc. The method in brief:
as §1

Assay [20] concerns the target Neu5Ac(a2-8)Neu5Ac(a2-3)[GalNAc(b1-4)]Gal(b1-4)Glc. The method in brief:
as §1

Assay [21] concerns the target Neu5Ac(a2-8)Neu5Ac(a2-8)Neu5Ac(a2-3)[Gal(b1-3)GalNAc(b1-4)]Gal(b1-4)Glc. In outline: as §1
The target of assay [22] is Neu5Ac(a2-8)Neu5Ac(a2-8)Neu5Ac(a2-3)[GalNAc(b1-4)]Gal(b1-4)Glc. The method in brief: as §1

Shown is part of a subset that was picked to be rich in the strongest signals.

B1: Di AAL2 (Agrocybe aegerita) (protein)
chain: MTSNVITQDLPIPVASRGFADIVGFGLDGVVIGRNAVNLQPFLAVKNFAQNAGGWLTTKHVRLIADTTGTGKGDIVGFGNAGVYVSVNNGKNTFADPPKMVIANFGYDAGGWRVEKHLRYLADIRKIGRADIIGFGEKGVLVSRNNGGLNFGPATLVLKDFGYDAGGWRLDRHLRFLADVTGNGHLDIVGFGDKHVFISRNNGDGTFAPAKSVIDNFCIDAGGWKIGDHPRFVADLTGDGTADIIGCGKAGCWVALNNGGGVFGQVKLVINDFGTDKGWQAAKHPRFIADLTGNGRGDVVGFGNAGVYVALNNGDGTFQSAKLVLKDFGVQQGWTVSKHRRFVVDLTGDGCADIIGFGEKETLVSYNDGKGNFGPVKALTNDFSFSGGKWAPETTVCWMANLDSSRHPAPAPMTSNVITQDLPIPVASRGFADIVGFGLDGVVIGRNAVNLQPFLAVKNFAQNAGGWLTTKHVRLIADTTGTGKGDIVGFGNAGVYVSVNNGKNTFADPPKMVIANFGYDAGGWRVEKHLRYLADIRKIGRADIIGFGEKGVLVSRNNGGLNFGPATLVLKDFGYDAGGWRLDRHLRFLADVTGNGHLDIVGFGDKHVFISRNNGDGTFAPAKSVIDNFCIDAGGWKIGDHPRFVADLTGDGTADIIGCGKAGCWVALNNGGGVFGQVKLVINDFGTDKGWQAAKHPRFIADLTGNGRGDVVGFGNAGVYVALNNGDGTFQSAKLVLKDFGVQQGWTVSKHRRFVVDLTGDGCADIIGFGEKETLVSYNDGKGNFGPVKALTNDFSFSGGKWAPETTVCWMANLDSSRH
Consider B1, for which the “glycan array binding signal (z-score)” value in assay [1] is 5.83; in assay [2], 3.47; in [3], 3.72; in assay [4], 5.12; in assay [5] it was 5.42; in [6] it was 4.23. Further, the “glycan array binding signal (z-score)” value was 5.39 in assay [7]; 5.42 in assay [8]; 5.09 in assay [9]; 5.69 in assay [10]; -0.333 in assay [11]; -0.327 in assay [12]. Besides, the “glycan array binding signal (z-score)” value is -0.313 in [13]; -0.218 in assay [14]; -0.336 in assay [15]; -0.285 in assay [16]; -0.319 in [17]; -0.251 in [18]. In addition, the “glycan array binding signal (z-score)” value in assay [19] was -0.302; in [20] it was -0.29; in [21], -0.297; in [22], -0.284.
